# Source: PubChem BioAssay AID1578 (Sanford-Burnham Center for Chemical Genomics, 2009)
# Among all 290,000 compounds or so, about 3,000 (1%) were called active. Rule as the data show it: active = inhibition mostly above about 36% (no sharp cut-off); inactive = mostly below about 34%. The full list was thinned out, with actives kept by preference.
# Assay: NOD1 signaling inhibitors, primary screen, cell-based, luminescence, uHTS (AID 1578);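 also: HEK-293T reporter cells stimulated with the NOD1 agonist gamma-tri-DAP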
# Conditions: NOD1-driven NF-kB luciferase reporter cells, at 4 µM, hits give high values
row,SMILES,inhibition
1,C#CC(=O)N(c1ccc(OC)cc1OC)C(C(=O)NC1CCCC1)c1cccs1 (configuration not stated),74.7% (active)
2,CCOc1ccccc1N(CC(=O)NCc1ccco1)C(=O)CCC(=O)Nc1nccs1,-30.2% (inactive)
3,Oc1ccc(/C=N/Nc2ccnc3cc(Cl)ccc23)c(O)c1O,-3.8% (inactive)
4,Nc1ncc2c(n1)-c1cc(Cl)ccc1SC2,-6.1% (inactive)
5,Cc1ccc(S(=O)(=O)/N=C(\CN2CCOCC2)N2CCOCC2)cc1,0.6% (inactive)
6,Cc1cc(C(=O)N2CCN(Cc3ccccc3)CC2)ccc1[N+](=O)[O-],0.5% (inactive)
7,COc1ccc(C(=O)N/C(=C\c2cccs2)C(=O)N2CCN(C)CC2)cc1OC,-14.2% (inactive)
8,CCN(CC)S(=O)(=O)c1cccc(C(=O)N[C@H](C(=O)OCC(=O)Nc2ccccc2)C(C)C)c1,-24.7% (inactive)
9,CCn1c(=O)c([N+](=O)[O-])c(N2CCSCC2)c2ccccc21,8.8% (inactive)
10,CCC(C(=O)OC(C)C(=O)Nc1ccc(Cl)cn1)c1ccccc1 (configuration not stated),-32.2% (inactive)
11,c1ccc(-c2noc(-c3cccnc3)n2)nc1,-11.3% (inactive)
12,Cc1nc(-c2nc(-c3c(C(=O)NN)noc3C)cs2)cs1,-35.9% (inactive)
13,COc1ccc(CNCCC(c2ccc(OC(C)C)cc2)c2ccccc2OC)cc1OC (configuration not stated),-0.9% (inactive)
14,C=CCC1(CC=C)CCCN1C(=O)c1cc(COc2ccc(F)c(F)c2)on1,-18.8% (inactive)
15,Cc1ccc2nnnc(-c3ccccc3)c2c1,-32.7% (inactive)
16,COc1ccc(NC(=S)c2ccncc2)cc1,-9.9% (inactive)
17,COc1cccc(/C=N/Nc2ccc([N+](=O)[O-])cc2)c1O,-2.8% (inactive)
18,Cn1cc(CNCc2cn[nH]c2-c2ccc(F)cc2)c(-c2ccc3c(c2)OCCO3)n1,-22.2% (inactive)
19,CC(=O)Nc1cc2nn(-c3ccccc3)nc2cc1Cl,-27.6% (inactive)
20,Cc1nc2nc(-c3ccc(Cl)cc3)cn2nc1C,-11.9% (inactive)
21,CCOCCOC(=O)Cn1cnc2scc(-c3ccc(C)cc3)c2c1=O,-15.2% (inactive)
22,CCOC(=O)c1c(C)[nH]c(C(=O)O)c1C,7.9% (inactive)
23,Cc1nc(SCC(=O)NCc2ccco2)c2oc3ccccc3c2n1,-2.6% (inactive)
24,COc1ccc(CNC(=O)C(c2ccco2)N(Cc2cccs2)C(=O)Cc2cccs2)cc1 (configuration not stated),2% (inactive)
25,CC(=O)c1ccc(C(=O)N2CCCC(CO)(Cc3ccccc3C)C2)s1 (configuration not stated),-39% (inactive)

row,SMILES,inhibition
1,Cc1ccc(NC(=O)CCN2CCN(C)CC2)cc1,24.4% (inactive)
2,CCC(=O)/C=C1/Sc2ccc(OC)cc2N1CC,22.6% (inactive)
3,COc1ccc(OC)c(S(=O)(=O)Nc2ccc(OCC(=O)O)cc2)c1,2.7% (inactive)
4,CCN(CC)C(=O)Oc1ccc2ccccc2c1Cl,-86.7% (inactive)
5,COc1ccc(NC(=O)Cc2nnc(SCC(=O)NC3CCCCC3C)n2C)cc1 (configuration not stated),17.2% (inactive)
6,C/C(=N\NC(=O)c1cccc2ccccc12)c1cccs1,-68.3% (inactive)
7,O=C(/C=C/c1ccccc1)c1ccccn1,-15.9% (inactive)
8,O=C1C=C(NCc2ccccc2)c2ccccc2C1=O,78.8% (active)
9,CCN(CC)CCCNC(=O)C1c2ccccc2C(=O)N(CCOC)C1c1ccc(F)cc1 (configuration not stated),-40.8% (inactive)
10,CC(=O)Nc1ccc(NC(=O)CSc2nnc(NC(=O)C3CC3)s2)cc1,-6.1% (inactive)
11,O=C(Cn1nnc2ccccc21)N/N=C\c1cccs1,-35.5% (inactive)
12,COc1ccc(CCNc2oc(COc3ccc(F)cc3)nc2C#N)cc1,-48.1% (inactive)
13,O=C(NNC1=Nc2cccc3cccc1c23)c1ccc(Br)cc1,85.4% (active)
14,O=C1NC(=O)/C(=C\c2ccc(OCc3cccc(C(=O)O)c3)c(Cl)c2)N1,-17.1% (inactive)
15,CC1=CN2C(=N)/C(=C/c3ccc([N+](=O)[O-])o3)C(=O)N=C2S1,78.2% (active)
16,C/C(=N\NC(=O)c1nnn(-c2nonc2N)c1CN(C)c1ccccc1)c1cccs1,-19.9% (inactive)
17,CC(=O)N1[C@H](Cc2ccccc2)C=C[C@]1(C)C(=O)NCCc1c[nH]c2ccccc12,-15.7% (inactive)
18,Cc1ccc(NC(=S)NC(NC(=O)N(C)C)C(Cl)(Cl)Cl)cc1 (configuration not stated),-18.2% (inactive)
19,CCOC(=O)CNC(c1ccccc1)c1cc(Br)ccc1NC(=O)CCN1CCOCC1 (configuration not stated),69.7% (active)
20,Cc1ccc(S(=O)(=O)N2CCCN(S(=O)(=O)C3CCS(=O)(=O)C3)CC2)cc1 (configuration not stated),-14.1% (inactive)
21,Cc1ccc2[nH]c3c(c2c1)CCCC3NC(=O)CCl (configuration not stated),70% (active)
22,OCCNc1ncnc2ccc(Br)cc12,46.1% (inactive)
23,FC(F)(F)c1cc(-c2ccccc2)nc(N2CCCCCC2)n1,37.9% (active)
24,O=C(c1cc2ccccc2oc1=O)N(c1ccccc1)C1C=CS(=O)(=O)C1 (configuration not stated),5.4% (inactive)
25,CCOc1cccc2sc(N(CCN(C)C)C(=O)CCS(=O)(=O)c3ccccc3)nc12,-29% (inactive)

row,SMILES,inhibition
1,OCCN1CCN(c2nc(-c3ccccc3)c3cc(Br)ccc3n2)CC1,-12.3% (inactive)
2,O=S(=O)(c1ccccc1)N1CCC2(CC1)CO2,75.5% (active)
3,Cc1cc(-c2ccc(C(C)C)c(S(=O)(=O)NCCN3CCC(C)CC3)c2)on1,-17.2% (inactive)
4,CC(=O)c1c(O)c2ccccc2n(C2CCCCC2)c1=O,57.4% (active)
5,Cc1nc(NCc2ccco2)c2c3c(sc2n1)CCC3,-54.6% (inactive)
6,COc1ccc(CNS(=O)(=O)c2ccccc2Br)cc1,3.1% (inactive)
7,COc1ccc2cc(C(N)=O)c(=Nc3ccccc3)oc2c1,34.9% (inactive)
8,Cc1nc2sc(C(c3ccc(F)cc3)N3CCOCC3)c(O)n2n1 (configuration not stated),0.4% (inactive)
9,Cc1ccc(-c2cn3nc(C)c(C)nc3n2)cc1,46.8% (inactive)
10,CCOc1cc2c3c(c1)C(C)CC(C)(C)N3C(=O)C2=O (configuration not stated),-0.3% (inactive)
11,Cc1ccc(NC(=O)Nc2cnc3ccccc3c2)cc1,-44.8% (inactive)
12,Cc1ccsc1/C=C/c1ccc2ccccc2n1,27.3% (inactive)
13,CCN(CC)C(=S)NC(=O)c1ccc(F)cc1,-25% (inactive)
14,CCCCc1ccc(NC(=O)C(=O)NCCN2CCN(Cc3ccc([N+](=O)[O-])cc3)CC2)cc1,34.7% (active)
15,Cc1cc(=O)[nH]c(SCC(=O)Nc2ccc(F)c([N+](=O)[O-])c2)n1,-19.5% (inactive)
16,O=C(Nc1cccc(NC(=O)c2cccs2)c1)c1ccc([N+](=O)[O-])o1,36.9% (active)
17,CCOC(=O)C1CCN(C(=O)CSCc2nc(-c3ccc(OCC)cc3)oc2C)CC1,-2.1% (inactive)
18,Cc1ccc(C(C)NC(=S)NCc2ccc(F)cc2)c(C)c1 (configuration not stated),29.2% (inactive)
19,Cc1cc(Cl)ccc1OC(C)C(=O)Nc1ccc(C(=O)Nc2ccccc2C(=O)O)cc1 (configuration not stated),82.7% (active)
20,COc1ccc(NC(=O)Nc2cccc3ccccc23)cc1S(N)(=O)=O,25.8% (inactive)
21,CCOc1ccc(C2NCCc3cc(OC)c(OC)cc32)cc1OC (configuration not stated),83.1% (active)
22,Cc1ccc(C)c(OCC(=O)Nc2nc3ccc([N+](=O)[O-])cc3s2)c1,-16.9% (inactive)
23,Cc1ccc(NC(=S)NNc2ncc(C(F)(F)F)cc2Cl)cc1,36.4% (inactive)
24,Oc1ccc(Cl)cc1C=Nc1ccc2c3c(cccc13)CC2,38.7% (inactive)
25,COc1ccc(C(=O)Nc2ccc3c(c2)CCCN3C(=O)c2cccs2)c(OC)c1,21.1% (inactive)

row,SMILES,inhibition
1,O=C(NC1CC1)c1ccc(CS(=O)c2ccccc2)o1 (configuration not stated),-19% (inactive)
2,COc1ccc(/C=C(/NC(=O)c2ccco2)C(=O)N2CCCC2=O)cc1,-22.3% (inactive)
3,CCc1cc2c(=O)[nH]c(-c3ccccn3)nc2s1,112% (active)
4,CCCNC(=O)c1ccc(N2CCC3(CC2)CC(c2ccccc2)=NO3)c(NC(=O)c2ccccc2)c1,21.3% (inactive)
5,COc1ccc(-c2cc(C3CC3)nc3sc(C#N)c(N)c23)cc1,7.9% (inactive)
6,COc1ccc(Oc2nccc(OC)c2C#N)cc1,-18.4% (inactive)
7,CC(C)=C(C#N)c1nc2ccccc2s1,-26.3% (inactive)
8,Cc1ccsc1/C=N/NC(=O)c1cc(-c2ccncc2)nc2ccccc12,69.5% (active)
9,Cc1csc(SCCn2c(N3CCOCC3)nc3c2c(=O)[nH]c(=O)n3C)n1,-13.7% (inactive)
10,O=C(NC1CCSc2ccccc21)c1cccc(Cl)c1 (configuration not stated),-18.6% (inactive)
11,C=CCOc1ccc2ccccc2c1/C=N/O,-6.7% (inactive)
12,CC(C)(Cc1ccc(O)cc1)NC(=O)c1ccccc1,43.7% (inactive)
13,C/C(O)=c1/ccc2cccc3nc(C)nc1c23,-3.6% (inactive)
14,Clc1ccccc1OCCn1cnc2ccccc21,-21.1% (inactive)
15,O=C(Nc1ccc(Cl)cc1)Nc1cccnc1,-14.9% (inactive)
16,Cn1c(=O)c(C(=O)Nc2cnccn2)c(O)c2ccccc21,-52.8% (inactive)
17,O=C(Nc1cccnc1Cl)c1ccc2c(Cl)c3c(nc2c1)CCC3,-39.9% (inactive)
18,O=S(=O)(c1ccc(Cl)s1)N1CCN(c2ncccn2)CC1,-11.8% (inactive)
19,O=C(CNC(=O)c1cccs1)NCCN1CCN(Cc2ccccc2)CC1,-22.6% (inactive)
20,COc1ccc(-c2csc3ncnc(Cl)c23)cc1,-16.4% (inactive)
21,C(=N\Nc1nc(N2CCCC2)nc(N2CCCC2)n1)/c1ccccc1OCc1ccccc1,7.9% (inactive)
22,CC1CCc2nc(NC(=O)c3ccco3)sc2C1 (configuration not stated),42.5% (active)
